Results from PubChem BioAssay AID1159580 (chemical genetic matrix, 2015).
Several values for one entry are separate records, joined by “and”; a condition that tells them apart may be missing. Equal values may be shown once. Hit rate of the full screen: of about 5,500 compounds, about 2,000 (36%) were called active. Roughly 18% stayed inconclusive and do not appear here. Rule as the data show it: active = normalized growth mostly below about 0.91 (no sharp cut-off); inconclusive = no clear call, values can overlap the other calls; inactive = mostly above about 0.92. The list shows a part of the results.

Test: chemical genetic growth profiling, strain panel (AID 1159580);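 also: tested at 20 µM; growth read once vehicle control cultures reached saturation at 30 °C; 1 = growth at the plate median or of vehicle wells; lower values mean less growth of the strain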
Details: S. cerevisiae deletion strains, growth OD

Measured: normalized growth

CCC(C)C(NC)C(=O)O (centres undefined)
inactive: locus YAL013W, strain DEP1, stronger effect = lower value 1.02 | locus YAL021C, strain ccr4, stronger effect = lower value 1.03 | locus YAL026C, strain drs2, stronger effect = lower value 1.02 | locus YAL030W, strain snc1, stronger effect = lower value 1.01 | locus YBL061C, strain skt5, stronger effect = lower value 1.03 | locus YBR009C, strain hhf1, stronger effect = lower value 1.02 | locus YBR021W, strain FUR4, stronger effect = lower value 1.01 | locus YBR023C, strain chs3, stronger effect = lower value 1.02 | locus YBR171W, strain sec66, stronger effect = lower value 1.05 | locus YBR229C, strain ROT2, stronger effect = lower value 0.947 | locus YBR231C, strain swc5, stronger effect = lower value 1.01 | locus YBR279W, strain paf1, stronger effect = lower value 1.01 | locus YCL011C, strain gbp2, stronger effect = lower value 1.02 | locus YCL016C, strain dcc1, stronger effect = lower value 1.03 | locus YCL029C, strain bik1, stronger effect = lower value 0.982 | locus YCL061C, strain MRC1, stronger effect = lower value 1.03 | locus YCL069W, strain vba3, stronger effect = lower value 1.02 | locus YCR088W, strain abp1, stronger effect = lower value 1 | locus YDL005C, strain med2, stronger effect = lower value 1.02 | locus YDL035C, strain GPR1, stronger effect = lower value 0.981 | locus YDL040C, strain nat1, stronger effect = lower value 1.01 | locus YDL074C, strain BRE1, stronger effect = lower value 1.01 | locus YDL101C, strain DUN1, stronger effect = lower value 0.983 | locus YDL134C, strain PPH21, stronger effect = lower value 0.984 | locus YDL185W, strain tfp1, stronger effect = lower value 0.986 | locus YDL192W, strain arf1, stronger effect = lower value 1 | locus YDR001C, strain nth1, stronger effect = lower value 1.02 | locus YDR069C, strain doa4, stronger effect = lower value 1.02 | locus YDR101C, strain arx1, stronger effect = lower value 1 | locus YDR137W, strain rgp1, stronger effect = lower value 1.06 | locus YDR159W, strain sac3, stronger effect = lower value 1.02 | locus YDR162C, strain NBP2, stronger effect = lower value 0.966 | locus YDR195W, strain ref2 0.985 | locus YDR297W, strain sur2, stronger effect = lower value 1.01 | locus YDR318W, strain mcm21, stronger effect = lower value 0.985 | locus YDR334W, strain swr1, stronger effect = lower value 1.02 | locus YDR335W, strain msn5, stronger effect = lower value 1.01 | locus YDR388W, stronger effect = lower value 0.994 | locus YDR392W, strain spt3, stronger effect = lower value 0.986 | locus YDR502C, strain sam2, stronger effect = lower value 0.997 | locus YEL003W, strain gim4, stronger effect = lower value 1.01 | locus YEL037C, strain rad23, stronger effect = lower value 1.02 | locus YEL061C, strain CIN8 (second series), stronger effect = lower value 1.02 | locus YEL061C, strain CIN8, stronger effect = lower value 0.983 | locus YER015W, strain faa2, stronger effect = lower value 1.02 | locus YER016W, strain bim1, stronger effect = lower value 1.01 | locus YER110C, stronger effect = lower value 0.979 | locus YER111C, strain swi4, stronger effect = lower value 1.03 | locus YER155C, strain BEM2 (second series), stronger effect = lower value 1.01 | locus YER155C, strain BEM2, stronger effect = lower value 1 | locus YER167W, strain BCK2, stronger effect = lower value 0.975 | locus YFR010W, strain ubp6, stronger effect = lower value 1.03 | locus YGL078C, strain dbp3, stronger effect = lower value 0.999 | locus YGL086W, strain mad1, stronger effect = lower value 1.01 | locus YGL167C, strain pmr1, stronger effect = lower value 1.02 | locus YGL173C, strain kem1, stronger effect = lower value 1.03 | locus YGL227W, strain vid30, stronger effect = lower value 1.02 | locus YGL240W, strain doc1, stronger effect = lower value 1.01 | locus YGL248W, strain PDE1, stronger effect = lower value 0.982 | locus YGL253W, strain hxk2, stronger effect = lower value 1.02 | locus YGR135W, strain pre9, stronger effect = lower value 0.99 | locus YGR252W, strain gcn5, stronger effect = lower value 0.986 | locus YHR013C, strain ard1, stronger effect = lower value 1.03 | locus YHR027C, strain rpn1, stronger effect = lower value 1.03 | locus YHR030C, strain SLT2, stronger effect = lower value 0.985 and 1.06 | locus YHR079C, strain IRE1 (second series), stronger effect = lower value 0.991 | locus YHR079C, strain IRE1, stronger effect = lower value 1.09 | locus YHR094C, strain hxt1, stronger effect = lower value 0.977 | locus YHR129C, strain ARP1, stronger effect = lower value 0.99 | locus YHR142W, strain chs7, stronger effect = lower value 1.02 | locus YHR200W, strain rpn10, stronger effect = lower value 0.986 | locus YIL066C, strain RNR3, stronger effect = lower value 0.944 | locus YIL073C, strain SPO22, stronger effect = lower value 0.972 | locus YIL125W, strain kgd1, stronger effect = lower value 0.982 | locus YIR030C, strain dcg1, stronger effect = lower value 0.99 | locus YJL092W, strain hpr5, stronger effect = lower value 1.03 | locus YJL095W, strain BCK1 (second series), stronger effect = lower value 1.01 | locus YJL095W, strain BCK1, stronger effect = lower value 1.05 | locus YJL115W, strain asf1, stronger effect = lower value 1.03 | locus YJL129C, strain trk1, stronger effect = lower value 1.05 | locus YJL134W, strain LCB3, stronger effect = lower value 0.967 | locus YJL154C, strain vps35, stronger effect = lower value 1.01 | locus YJL164C, strain tpk1, stronger effect = lower value 1.03 | locus YJL166W, strain qcr8, stronger effect = lower value 1.02 | locus YJL168C, strain set2, stronger effect = lower value 0.993 | locus YJL187C, strain SWE1 (second series), stronger effect = lower value 1 | locus YJL187C, strain SWE1, stronger effect = lower value 1.01 | locus YJR043C, strain POL32, stronger effect = lower value 0.969 | locus YJR066W, strain TOR1, stronger effect = lower value 1 | locus YKL009W, strain mrt4, stronger effect = lower value 1.01 | locus YKL068W, stronger effect = lower value 0.973 | locus YKL085W, strain MDH1 (second series), stronger effect = lower value 0.979 | locus YKL085W, strain MDH1, stronger effect = lower value 0.979 | locus YKL160W, strain elf1, stronger effect = lower value 1.02 | locus YKL190W, strain CNB1, stronger effect = lower value 1 | locus YKR001C, strain vps1, stronger effect = lower value 1 | locus YKR026C, strain gcn3, stronger effect = lower value 1.02 | locus YKR091W, strain srl3, stronger effect = lower value 1 | locus YLL001W, strain dnm1, stronger effect = lower value 1.03 | locus YLL026W, stronger effect = lower value 1.01 | locus YLL041C, strain sdh2, stronger effect = lower value 1.02 | locus YLR027C, strain aat2, stronger effect = lower value 1.02 | locus YLR039C, strain RIC1, stronger effect = lower value 0.995 | locus YLR058C, strain SHM2, stronger effect = lower value 0.935 | locus YLR102C, strain apc9, stronger effect = lower value 0.985 | locus YLR113W, strain HOG1, stronger effect = lower value 1.09 | locus YLR221C, strain rsa3, stronger effect = lower value 1.03 | locus YLR258W, strain gsy2, stronger effect = lower value 1.01 | locus YLR262C, strain YPT6 (second series), stronger effect = lower value 1.05 | locus YLR262C, strain YPT6, stronger effect = lower value 0.989 | locus YLR268W, strain sec22, stronger effect = lower value 1.03 | locus YLR320W, strain mms22, stronger effect = lower value 1.03 | locus YLR330W, strain CHS5, stronger effect = lower value 0.987 | locus YLR342W, strain FKS1 (second series), stronger effect = lower value 0.977 | locus YLR342W, strain FKS1, stronger effect = lower value 1.01 | locus YLR357W, strain rsc2, stronger effect = lower value 1.02 | locus YLR370C, strain arc18, stronger effect = lower value 1.03 | locus YLR371W, strain rom2, stronger effect = lower value 0.982 | locus YLR384C, strain iki3, stronger effect = lower value 1.01 | locus YLR418C, strain cdc73, stronger effect = lower value 0.971 | locus YML016C, strain PPZ1, stronger effect = lower value 0.992 | locus YML032C, strain rad52, stronger effect = lower value 0.963 | locus YML120C, strain ndi1, stronger effect = lower value 1.01 | locus YML124C, strain tub3, stronger effect = lower value 0.997 | locus YMR058W, strain fet3, stronger effect = lower value 1.03 | locus YMR078C, strain ctf18, stronger effect = lower value 0.985 | locus YMR125W, strain sto1, stronger effect = lower value 1.01 | locus YMR129W, stronger effect = lower value 1.02 | locus YMR205C, strain PFK2, stronger effect = lower value 1.03 | locus YMR223W, strain ubp8, stronger effect = lower value 0.991 | locus YMR231W, strain pep5, stronger effect = lower value 1.01 | locus YMR307W, strain GAS1, stronger effect = lower value 1.02 | locus YNL067W, strain RPL9B, stronger effect = lower value 1.03 | locus YNL071W, strain lat1, stronger effect = lower value 1.02 | locus YNL128W, strain TEP1, stronger effect = lower value 0.986 | locus YNL183C, strain NPR1, stronger effect = lower value 0.998 | locus YNL209W, strain ssb2, stronger effect = lower value 1.01 | locus YNL233W, strain BNI4, stronger effect = lower value 1.04 | locus YNL248C, strain rpa49, stronger effect = lower value 1.02 | locus YNL250W, strain rad50, stronger effect = lower value 0.962 | locus YNL271C, strain bni1, stronger effect = lower value 0.992 | locus YNL298W, strain CLA4, stronger effect = lower value 0.988 | locus YNL307C, strain MCK1, stronger effect = lower value 0.988 | locus YNL322C, strain KRE1 (second series), stronger effect = lower value 1.02 | locus YNR049C, strain mso1, stronger effect = lower value 1.02 | locus YNR052C, strain pop2, stronger effect = lower value 1.01 | locus YOL012C, strain htz1 0.872 | locus YOL147C, strain pex11, stronger effect = lower value 0.976 | locus YOR001W, strain rrp6, stronger effect = lower value 1.02 | locus YOR061W, strain CKA2, stronger effect = lower value 0.961 | locus YOR069W, strain VPS5, stronger effect = lower value 0.984 | locus YOR070C, strain gyp1, stronger effect = lower value 1.03 | locus YOR080W, strain dia2, stronger effect = lower value 1.02 | locus YOR083W, strain WHI5, stronger effect = lower value 1.02 | locus YOR106W, strain vam3, stronger effect = lower value 1.02 | locus YOR136W, strain idh2, stronger effect = lower value 0.994 | locus YOR144C, strain elg1, stronger effect = lower value 0.993 | locus YOR184W, strain ser1, stronger effect = lower value 0.989 | locus YOR231W, strain MKK1, stronger effect = lower value 1.08 | locus YOR265W, strain rbl2, stronger effect = lower value 1.01 | locus YOR270C, strain vph1, stronger effect = lower value 1.05 | locus YOR290C, strain snf2, stronger effect = lower value 1.02 | locus YOR316C, strain cot1, stronger effect = lower value 0.993 | locus YPL051W, strain arl3, stronger effect = lower value 1.04 | locus YPL078C, strain atp4, stronger effect = lower value 1.02 | locus YPL106C, strain sse1, stronger effect = lower value 1.01 | locus YPL240C, strain hsp82, stronger effect = lower value 1 | locus YPL241C, strain CIN2, stronger effect = lower value 0.98 | locus YPL256C, strain CLN2, stronger effect = lower value 1.09 | locus YPR119W, strain clb2, stronger effect = lower value 0.991 | locus YPR141C, strain kar3, stronger effect = lower value 0.978 | locus YPR163C, strain tif3, stronger effect = lower value 0.985 | locus YPR167C, strain met16, stronger effect = lower value 0.989 | strain wtn01, stronger effect = lower value 1.01
